For the test, the system named is CDK2.
Turning to `NS(=O)(=O)c1ccc(N/N=C2\C(=O)Nc3ccc(Cl)cc32)cc1` [GW280670X], the Kinases covered entry is given as “CDK2”.
Under `O=C(Nc1n[nH]c2nc(-c3ccc(O)cc3)c(Br)cc12)C1CC1` [SB-725317] stands “CDK2”; under `NS(=O)(=O)c1ccc(Nc2ncc(-c3ccccc3)o2)cc1` [GW572399X], “CDK2”.
Under `NS(=O)(=O)c1ccc(N/N=C2\C(=O)Nc3ccc(-c4cnco4)cc32)cc1` [GW276655] stands “CDK2”; under `NS(=O)(=O)c1ccc(N/N=C2\C(=O)Nc3ccc(C(=O)NCc4ccncc4)cc32)cc1` [GW300657X], “CDK2”; under `CC(C)COC(=O)c1ccc2c(c1)/C(=C/Nc1ccc(S(N)(=O)=O)cc1)C(=O)N2` [GW416981X], “CDK2”.

For the origin of these results see paper PMC7826789 (International Journal of Molecular Sciences, 2021).
